Records with an inconclusive call do not appear. Calls of active or inactive are those of the source. Rule for the calls: active = hit-call score of the fitted dose curve at least 0.9, where 1 is the maximum; inconclusive = response in the unintended direction; inactive = score below 0.9.

Ratio of Nucleoli Translocation and Cytoplasm, AR (gene 367), sequence (P10275 whole entry, looked up, the tested form may be a part): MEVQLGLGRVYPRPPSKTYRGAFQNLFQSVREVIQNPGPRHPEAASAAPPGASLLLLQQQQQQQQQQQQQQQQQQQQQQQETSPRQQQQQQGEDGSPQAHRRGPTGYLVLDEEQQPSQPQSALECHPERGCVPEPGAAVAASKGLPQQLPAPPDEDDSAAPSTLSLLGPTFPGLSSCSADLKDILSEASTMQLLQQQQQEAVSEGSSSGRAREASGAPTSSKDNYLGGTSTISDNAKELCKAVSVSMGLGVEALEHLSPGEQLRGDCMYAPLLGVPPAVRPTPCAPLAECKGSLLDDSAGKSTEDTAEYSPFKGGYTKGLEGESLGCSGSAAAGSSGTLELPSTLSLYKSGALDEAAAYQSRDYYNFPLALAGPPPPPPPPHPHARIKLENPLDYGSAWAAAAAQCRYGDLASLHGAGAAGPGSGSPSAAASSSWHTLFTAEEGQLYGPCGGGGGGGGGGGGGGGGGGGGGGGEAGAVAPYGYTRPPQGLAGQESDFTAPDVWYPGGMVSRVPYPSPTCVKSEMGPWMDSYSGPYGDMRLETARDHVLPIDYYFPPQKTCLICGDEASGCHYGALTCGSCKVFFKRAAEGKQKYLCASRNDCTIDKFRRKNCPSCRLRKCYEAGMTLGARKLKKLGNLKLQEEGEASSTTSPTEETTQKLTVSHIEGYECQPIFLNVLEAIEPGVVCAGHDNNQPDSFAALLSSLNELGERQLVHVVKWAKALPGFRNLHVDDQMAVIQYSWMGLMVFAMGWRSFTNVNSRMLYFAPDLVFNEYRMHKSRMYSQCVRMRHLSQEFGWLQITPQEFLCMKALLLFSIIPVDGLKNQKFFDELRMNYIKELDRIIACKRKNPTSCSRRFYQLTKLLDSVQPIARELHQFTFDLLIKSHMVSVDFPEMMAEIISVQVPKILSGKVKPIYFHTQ

The target in this assay is Ratio of Nucleoli Translocation and Cytoplasm, AR (gene 367) (UniProt P10275). The experiment in a line: UPITT_HCI_U2OS_AR_TIF2_Nucleoli_Cytoplasm_Ratio_Antagonist: University of Pittsburgh U2OS Androgen Receptor-Transcriptional Intermediary Factor 2 (AR-TIF2) Antagonism High Content Imaging Assay for Ratio of Nucleoli Translocation and Cytoplasm (AID 2283999).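 Note: antagonists lower the DHT-driven ratio of nucleolar to cytoplasmic red signal.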 The text has this:
UPITT_AR_TIF2_PPIB is a cell-based, high-content imaging assay that uses U2OS, a human osteosarcoma cell line, expressing a human androgen receptor fused to red fluorescent protein and the coactivator TIF2 fused to green fluorescent protein. UPITT_HCI_U2OS_AR_TIF2_Nucleoli_Cytoplasm_Ratio_Antagonist is one of four assay components measured from the UPITT_AR_TIF2_PPIB assay. It is designed to make measurements of the ratio of red fluorescence localized in the nucleolar region of the cell nucleus to red fluorescence localized in the cytoplasm as detected with high-content fluorescent imaging.Data from the assay component UPITT_HCI_U2OS_AR_TIF2_Nucleoli_Cytoplasm_Ratio_Antagonist was analyzed into 1 assay endpoint. This assay endpoint, UPITT_HCI_U2OS_AR_TIF2_Nucleoli_Cytoplasm_Ratio_Antagonist, was analyzed in the positive analysis fitting direction relative to DHT as the baseline of activity. Using a type of binding reporter, measures of receptor for loss-of-signal activity can be used to understand the binding at the pathway-level as it relates to the gene AR.
Daughter plates containing 2 uL of 10 mM compounds in DMSO were prepared and replicated from the 384-well Library of Pharmacologically Active Compounds (LOPAC) master plates using the Bravo outfitted with a 384-well transfer head. Aluminum adhesive plate seals were applied with an Abgene Seal-IT 100 (Rochester, NY) plate sealer, and the plates were stored at -20 C in a Matrical MatriMinistore (Spokane, WA) automated compound storage and retrieval system. For screening, LOPAC daughter plates were withdrawn from -20C storage, thawed to ambient temperature, centrifuged 1-2 min at 50 g, and the plate seals were removed before the transfer of 98 uL of serum-free tissue culture medium (SFM) into wells using the BioTek Microflo liquid handler (BioTek, Winooski, VT) to generate a 200 uM intermediate stock concentration of library compounds (2.0% DMSO). The diluted compounds were mixed by repeated aspiration and dispensation using a 384-well P30 dispensing head on the Evolution P3 (EP3) liquid handling platform (PerkinElmer, Waltham, MA) and then 5 uL of diluted compounds was transferred to the wells of assay plates. In the LOPAC screen, compounds were individually tested at a final concentration of 20 uM (0.2% DMSO). After the diluted compounds had been transferred from the daughter plates to the primary HCS assay plates, aluminum adhesive plate seals were applied and the diluted daughter plates were stored frozen at -20C. To confirm active compounds identified in the primary screen, we withdrew the LOPAC daughter plates containing the 200 uM intermediate concentration of library compounds (2.0% DMSO) from -20C storage, thawed them to ambient temperature, centrifuged them for 1-2 min at 50 g, and removed the plate seals. A work list was generated to direct the Multiprobe Janus liquid handling platform (PerkinElmer) to cherry pick 75 uL from the wells of the diluted daughter plates that were flagged active in the primary screen and to reformat these into a 384-well plate hit confirmation daughter plate. Five microliters of primary HCS active compounds was then transferred into triplicate wells of assay plates using a 384-well P30 dispensing head on the Evolution P3 (EP3) liquid handling platform (PerkinElmer). […] Daughter plates containing 2 uL of the serially diluted compounds in DMSO were prepared and replicated from the 384-well serial dilution master plates using the Bravo outfitted with a 384-well transfer head. Aluminum adhesive plate seals were applied and plates were stored at -20C. For testing in the bioassays, daughter plates were withdrawn from -20C storage, thawed to ambient temperature, centrifuged for 1-2 min at 50 g, and the plate seals were removed before the transfer of 38 uL of SFM into wells using the BioTek Microflo liquid handler (BioTek) to generate an intermediate stock concentration of library compounds ranging from 1.95 to 500 uM (5.0% DMSO). […]
On to `CCC1(c2ccc(N)cc2)CCC(=O)NC1=O` (stereo unspecified), for which the result was inactive.

On to `CC(C)(C)CC(C)(C)c1ccc(O)cc1`, for which the outcome was inactive.

Regarding `Clc1ccc(COC(Cn2ccnc2)c2ccc(Cl)cc2Cl)cc1` (stereo unspecified), the outcome was inactive.

For the molecule `CC(C)(c1ccc(OCC2CO2)cc1)c1ccc(OCC2CO2)cc1` (stereo unspecified), the AC50 is 38.1 µM (active).

Consider `CCOP(=S)(OCC)Oc1nc(Cl)c(Cl)cc1Cl`, for which the outcome was inactive.

As for `COP(=O)(OC)O/C(=C\Cl)c1cc(Cl)c(Cl)cc1Cl`, the outcome was inactive.

Turning to `CN(CCCC(=O)c1cccnc1)N=O`, the result was inactive.

Consider `CC(C)c1cccc(C(C)C)c1O`, for which the result was inactive.

As to `c1cc[c]([Hg][c]2ccccc2)cc1`, the AC50 is 85.1 µM (active).

On to `Cc1ccccc1C(=O)Nc1cccc(OC(C)C)c1`, for which the result was inactive.

For `COP(=S)(OC)Oc1cc(Cl)c(Cl)cc1Cl`, the outcome was inactive.

As for `Cl/C=C\C[N+]12CN3CN(CN(C3)C1)C2`, the AC50 is 50 µM (active).

`CCC(=O)C(CC(C)N(C)C)(c1ccccc1)c1ccccc1` (stereo unspecified): the outcome was inactive.

For the molecule `CC(=O)[O][Hg][c]1ccccc1`, the AC50 is 0.424 µM (active).

On to `O=[N+]([O-])c1ccc(O)c([N+](=O)[O-])c1`, for which the outcome was inactive.

For `CCCCCCCCc1ccc(O)cc1`, the outcome was inactive.

On to `Cc1ccc2ccccc2c1C`, for which the outcome was inactive.

For the molecule `CCSC(C)CC1CC(=O)C(C(CC)=NOC/C=C/Cl)=C(O)C1` (stereo unspecified), the outcome was inactive.

As for `C[C@H]1O[C@@H](O[C@H]2[C@@H](O)C[C@H](O[C@H]3[C@@H](O)C[C@H](O[C@H]4CC[C@@]5(C)[C@H](CC[C@@H]6[C@@H]5CC[C@]5(C)[C@@H](C7=CC(=O)OC7)CC[C@]65O)C4)O[C@@H]3C)O[C@@H]2C)C[C@H](O)[C@@H]1O`, the outcome was inactive.

Turning to `C=CC(=O)OCCCCCC(C)C`, the result was inactive.

`COP(=S)(OC)Oc1ccc(Sc2ccc(OP(=S)(OC)OC)cc2)cc1`: the result was inactive.

Regarding `O=C1C2(Cl)C3(Cl)C4(Cl)C(Cl)(Cl)C5(Cl)C3(Cl)C1(Cl)C5(Cl)C24Cl` (stereo unspecified), the concentration at half-maximal activity (AC50) is 13.7 µM (active).

With `COP(=O)(OC)OC`, the result was inactive.

Regarding `C=CCc1ccc(OC)cc1`, the outcome was inactive.

In the case of `O=c1[nH]c(=O)[nH]c(=O)[nH]1`, the result was inactive.

In the case of `CC12CC1(C)C(=O)N(c1cc(Cl)cc(Cl)c1)C2=O` (stereo unspecified), the result was inactive.

The values above are taken from PubChem BioAssay (EPA / NIEHS).
